Active and inactive are the calls of the source.

Z-score and composite z-score data for eight molecules are collected here from PubChem BioAssay.

Experiment [1] in a line: E. coli DRC41 culture turbidity changes, primary screen, E. coli filamentation inducer project, strain DRC41, OD650, 48 h (AID 1152).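 Also: E. coli MC1000 strain DRC41 lacking acrAB efflux pump and sulA.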 To be noted: E. coli DRC41 (acrAB sulA), higher = more signal, called active from +8 up or from −8 down.
Experiment [2] is described as follows: small-molecule binders of probe aLefty1, primary screen, biochemical, small-molecule microarray, 635/667 nm fluorescence (AID 1153).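 Also: score merges spot fluorescence with signal-to-noise ratio from the scanned slide images.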 To be noted: higher = more signal.
Experiment [3] can be described thus: PSAC antagonists in infected red cells, primary screen, cell-based, P. falciparum Indochina, OD700, 1 h (AID 1154). To be noted: P. falciparum Indochina infected RBC osmotic lysis, higher = more signal, called active from +8 up or from −8 down.
A short description of experiment [4]: PSAC antagonists in infected red cells, primary screen, cell-based, P. falciparum Indochina, OD700, 2 h (AID 1155).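 Also: lysis reports solute entry through the parasite surface anion channel PSAC; channel blockers reduce lysis of infected cells.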 Conditions: P. falciparum Indochina infected erythrocytes, osmotic lysis OD700; higher = more signal, called active from +8 up or from −8 down.
A short description of experiment [5]: osmotic lysis modulators in infected erythrocytes, primary screen, PSAC antagonist project, cell-based, P. falciparum Indochina, OD700, 3 h (AID 1156). To be noted: higher = more signal, called active from +8 up or from −8 down.
Experiment [6] can be described thus: PSAC antagonists in infected red cells, primary screen, cell-based, P. falciparum Indochina, OD700, 18 h (AID 1157). To be noted: P. falciparum Indochina infected erythrocytes, osmotic lysis OD700, 18 h; higher = more signal, called active from +8 up or from −8 down.
A short description of experiment [7]: modulators of S6 phosphorylation in cells, primary screen, cell-based, A549, cytoblot, luminescence, serum-stimulated (AID 1158).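 Also: serum-stimulated A549 lung adenocarcinoma cells; signal is phosphorylated S6 detected by cytoblot immunostaining with HRP secondary.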 Conditions: A549 phospho-S6 cytoblot, 5 h, higher = more signal.
The target in experiment [8] is NADPH oxidase 2 (Homo sapiens) (UniProt P04839). Kind of experiment: NOX2-dependent H2O2 signal modulators, primary screen, NOX inhibitor project, cell-based, HEK293-NOX2, PMA-stimulated, Amplex Red fluorescence (AID 1159). Also: test concentration not given here. To be noted: 45 min, higher = more signal, called active from +8 up or from −8 down.
The target in experiment [9] is NADPH oxidase 4 (Homo sapiens) (UniProt Q9NPH5). Kind of experiment: NOX4-dependent H2O2 signal modulators, primary screen, NOX inhibitor project, cell-based, HEK293-NOX4, tetracycline-induced, Amplex Red fluorescence (AID 1160). To be noted: 45 min, higher = more signal, called active from +8 up or from −8 down.
Experiment [10] deals with NADPH oxidase 5 (Homo sapiens) (UniProt Q96PH1). Kind of experiment: NOX5-dependent H2O2 signal modulators, primary screen, NOX inhibitor project, cell-based, HEK293-NOX5, Amplex Red fluorescence (AID 1161). To be noted: HEK293-NOX5, ionomycin, 45 min, higher = more signal.
Experiment [11] in a line: A549 cell viability effects, profiling panel, calcein-AM fluorescence, 48 h, basal (AID 1162). Also: test concentration not given here. Conditions: higher = more signal.
Experiment [12] can be described thus: adipocyte viability effects, profiling panel, cell-based, 3T3-L1 adipocytes, calcein-AM fluorescence, 48 h, basal (AID 1163). Also: test concentration not given here. Conditions: 3T3-L1 adipocytes viability, higher = more signal.
Experiment [13] in a line: HepG2 cell viability effects, profiling panel, calcein-AM fluorescence, 48 h, basal (AID 1164). Also: test concentration not given here. To be noted: higher = more signal.
A short description of experiment [14]: MM1S cell viability effects, profiling panel, calcein-AM fluorescence, 48 h, basal (AID 1165).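 Also: viability of MM1S multiple myeloma cells under basal unstimulated conditions; test concentration not given here.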 To be noted: higher = more signal.
Experiment [15] in a line: basal RPMI8226 viability, no added stimulus, profiling panel, cell-based, calcein-AM fluorescence, 48 h, PK04 Diversity Set (AID 1166).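 Also: cells grown under basal conditions without added stimulus; test concentration not given here.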 To be noted: RPMI8226 myeloma viability, higher = more signal.
A short description of experiment [16]: basal HepG2 mitochondrial membrane potential changes, profiling panel, cell-based, JC-1 fluorescence, 24 h, 100 nL compound (AID 1167). Also: test concentration not given here. Conditions: higher = more signal.
A short description of experiment [17]: basal 3T3-L1 adipocyte mitochondrial potential changes, profiling panel, cell-based, JC-1 fluorescence, 3T3-L1 adipocytes, 24 h, 100 nL compound (AID 1168). Also: test concentration not given here. Conditions: JC-1 mitochondrial fluorescence, higher = more signal, called active from +8 up or from −8 down.
Experiment [18] can be described thus: basal RPMI8226 mitochondrial membrane potential changes, profiling panel, cell-based, JC-1 fluorescence, 24 h, 100 nL compound (AID 1169). Also: test concentration not given here. To be noted: RPMI8226 myeloma, JC-1 mitochondrial potential fluorescence, higher = more signal.
Experiment [19] can be described thus: basal MM1S mitochondrial membrane potential changes, profiling panel, cell-based, JC-1 fluorescence, 24 h, 100 nL compound (AID 1170). Also: test concentration not given here. Conditions: higher = more signal.
Experiment [20] in a line: A549 lung cancer cell viability effects, profiling panel, resazurin fluorescence, 24 h, PK04 Diversity Set (AID 1171). Also: test concentration not given here. Conditions: higher = more signal, called active from +8 up or from −8 down. (In general: Alamar Blue is a resazurin reagent that responds to reducing activity.)

Sequence of NADPH oxidase 2 (Homo sapiens) (P04839 whole entry, looked up): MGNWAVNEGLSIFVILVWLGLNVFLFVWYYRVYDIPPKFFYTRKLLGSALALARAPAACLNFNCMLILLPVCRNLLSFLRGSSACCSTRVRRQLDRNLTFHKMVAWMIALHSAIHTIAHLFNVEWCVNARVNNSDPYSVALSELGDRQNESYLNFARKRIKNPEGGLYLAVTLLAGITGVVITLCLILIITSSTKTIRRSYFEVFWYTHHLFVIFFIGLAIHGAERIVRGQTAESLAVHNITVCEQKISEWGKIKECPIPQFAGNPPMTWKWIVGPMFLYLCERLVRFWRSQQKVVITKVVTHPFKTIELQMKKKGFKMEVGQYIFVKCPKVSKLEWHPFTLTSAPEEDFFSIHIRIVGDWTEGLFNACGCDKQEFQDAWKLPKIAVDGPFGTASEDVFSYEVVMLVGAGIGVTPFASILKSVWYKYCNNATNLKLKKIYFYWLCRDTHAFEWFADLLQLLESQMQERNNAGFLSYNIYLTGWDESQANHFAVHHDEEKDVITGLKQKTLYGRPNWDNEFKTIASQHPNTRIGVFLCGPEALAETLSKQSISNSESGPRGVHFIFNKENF
Sequence of NADPH oxidase 5 (Homo sapiens) (Q96PH1 whole entry, looked up): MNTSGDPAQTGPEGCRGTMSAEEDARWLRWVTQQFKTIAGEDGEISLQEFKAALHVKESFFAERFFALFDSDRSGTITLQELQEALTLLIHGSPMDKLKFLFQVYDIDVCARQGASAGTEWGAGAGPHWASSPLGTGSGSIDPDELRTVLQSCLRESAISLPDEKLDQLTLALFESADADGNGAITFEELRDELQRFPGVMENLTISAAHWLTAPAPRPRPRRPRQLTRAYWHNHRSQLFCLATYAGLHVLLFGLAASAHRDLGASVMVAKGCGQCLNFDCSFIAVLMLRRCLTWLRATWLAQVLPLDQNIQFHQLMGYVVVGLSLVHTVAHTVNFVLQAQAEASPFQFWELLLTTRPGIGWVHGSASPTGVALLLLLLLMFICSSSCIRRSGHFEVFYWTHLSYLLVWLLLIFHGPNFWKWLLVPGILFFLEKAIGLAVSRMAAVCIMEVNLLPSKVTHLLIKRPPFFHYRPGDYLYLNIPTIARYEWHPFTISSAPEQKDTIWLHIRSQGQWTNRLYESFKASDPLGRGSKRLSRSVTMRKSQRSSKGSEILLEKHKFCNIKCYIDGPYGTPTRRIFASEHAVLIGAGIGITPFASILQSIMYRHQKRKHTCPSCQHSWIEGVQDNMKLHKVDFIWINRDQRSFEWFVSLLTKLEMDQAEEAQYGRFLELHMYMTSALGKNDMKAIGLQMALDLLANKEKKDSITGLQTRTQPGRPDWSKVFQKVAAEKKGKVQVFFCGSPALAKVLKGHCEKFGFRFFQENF
Sequence of NADPH oxidase 4 (Homo sapiens) (Q9NPH5 whole entry, looked up): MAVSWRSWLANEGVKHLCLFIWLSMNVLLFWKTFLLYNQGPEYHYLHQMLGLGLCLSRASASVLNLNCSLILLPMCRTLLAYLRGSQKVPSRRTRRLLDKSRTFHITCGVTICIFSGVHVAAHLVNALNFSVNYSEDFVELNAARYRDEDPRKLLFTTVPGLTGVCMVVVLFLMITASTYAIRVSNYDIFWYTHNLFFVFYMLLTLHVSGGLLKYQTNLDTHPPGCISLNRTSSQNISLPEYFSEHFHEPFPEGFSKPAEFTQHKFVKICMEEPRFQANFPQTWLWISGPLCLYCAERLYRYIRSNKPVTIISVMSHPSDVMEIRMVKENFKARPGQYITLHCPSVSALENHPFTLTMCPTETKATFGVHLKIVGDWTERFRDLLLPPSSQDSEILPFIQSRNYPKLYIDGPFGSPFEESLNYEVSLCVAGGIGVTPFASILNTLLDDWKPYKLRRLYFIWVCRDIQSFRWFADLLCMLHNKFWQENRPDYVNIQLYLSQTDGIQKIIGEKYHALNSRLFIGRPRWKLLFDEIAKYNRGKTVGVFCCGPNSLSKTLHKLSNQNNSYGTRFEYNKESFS

Turning to `CCN(CC)c1ccc(N2CC=CC34O[C@@H]5C=CCCOC(=O)C5[C@H]3C(=O)N(CCCCCO)[C@@H]4C2=O)cc1` (stereo not given in full), the z-score in experiment [1] was 2.82 (inactive); in experiment [3], 2 (inactive); in experiment [4] it was -0.0803 (inactive); in experiment [5], 1.11 (inactive); in experiment [6], 0.352 (inactive); in experiment [7], -0.195. Further, the z-score in experiment [8] was -0.11 (inactive); in [9] it was 0.604 (inactive); in [10] it was 0.895; in [11], 1.69; in experiment [12] it was 0.132; in [13], 1.08. The z-score in experiment [14] was 1.39; in experiment [15] it was -0.0513; in experiment [16], 1.65; in [17], 1.27 (inactive); in experiment [18], 0.589; in [19] it was 0.84. In [20], the z-score is 1.62 (inactive). The composite z-score in experiment [2] was 0.0391.

For `CCOC(=O)C1=C[C@@H](CC)N(S(=O)(=O)c2ccc(C)cc2)[C@H]1c1ccccc1`, the z-score in [1] is -1.03 (inactive); in experiment [3], 1.83 (inactive); in [4], 0.797 (inactive); in experiment [5] it was -0.187 (inactive); in experiment [6], 0.415 (inactive); in experiment [7] it was -0.388. For the same molecule, the z-score is 0.0452 (inactive) in experiment [8]; -0.606 (inactive) in [9]; -0.182 in [10]; -0.934 in experiment [11]; -0.167 in experiment [12]; -0.342 in experiment [13]. The z-score is -0.922 in experiment [14]; -1.37 in experiment [15]; -0.378 in [16]; -1.31 (inactive) in [17]; 0.649 in [18]; -0.894 in experiment [19]. For the same molecule, the z-score in experiment [20] was 1.46 (inactive). Further, the composite z-score in experiment [2] turned out to be 0.271.

Take `C=C(C(=O)CC[C@H](OC(C)=O)c1ccc(OCCO)cc1)C(C)C`: the z-score in experiment [1] is 2.32 (inactive); in experiment [3], 1.73 (inactive); in [4], -0.266 (inactive); in experiment [5] it was -1.84 (inactive); in experiment [6], -0.944 (inactive); in experiment [7] it was 0.823. Moreover, the z-score in experiment [8] was -3.44 (inactive); in [9], -1.75 (inactive); in experiment [10], -3.36; in experiment [11] it was -0.809; in experiment [12] it was -0.38; in [13] it was -1.22. Moreover, the z-score in [14] is -0.984; in experiment [15], -1.73; in [16], -1.05; in experiment [17] it was -0.00642 (inactive); in [18], 0.364; in experiment [19], 0.19. In experiment [20], the z-score was -0.358 (inactive). The molecule also gave a composite z-score in experiment [2] of 0.0004.

On to `CC(C)(C)N1CC=CC23O[C@@H]4C=CCOC(=O)[C@@H]4[C@H]2C(=O)N(CCCCCO)[C@@H]3C1=O` (stereo not given in full), for which the z-score in experiment [1] is -0.197 (inactive); in [3], 0.987 (inactive); in [4], 0.624 (inactive); in experiment [5], 1.47 (inactive); in [6], 0.453 (inactive); in experiment [7], -0.301. The z-score in experiment [8] is 1.27 (inactive); in experiment [9], 0.436 (inactive); in experiment [10], 1.52; in [11] it was -0.52; in [12], 0.468; in [13], -0.542. The z-score was -0.341 in [14]; 0.606 in experiment [15]; -0.667 in [16]; -0.173 (inactive) in experiment [17]; 0.828 in experiment [18]; 0.388 in experiment [19]. In addition, in experiment [20], the z-score was -1.08 (inactive). Also, the composite z-score in experiment [2] was -0.0094.

For the molecule `COc1ccc(C(=O)Nc2cccc(CN3C(=O)[C@@]4(O[C@@H](CCn5cc(CCO)nn5)[C@H]([Si](C)(C)c5ccc(OC)cc5)[C@H]4C)c4ccccc43)c2)cc1`, the z-score was -2.23 (inactive) in [1]; 13.4 (active) in experiment [3]; 2.74 (inactive) in experiment [4]; 0.318 (inactive) in experiment [5]; 1.26 (inactive) in [6]; -0.782 in experiment [7]. The z-score is -3.75 (inactive) in experiment [8]; -0.389 (inactive) in experiment [9]; 2.37 in experiment [10]; -1.31 in experiment [11]; -0.599 in experiment [12]; -4.58 in [13]. The z-score in experiment [14] is -2.88; in [15], -4.33; in [16] it was 0.254; in experiment [17] it was 0.285 (inactive); in experiment [18] it was -0.136; in experiment [19], -2.3. In addition, the z-score in [20] is -4.55 (inactive). In experiment [2], this molecule showed a composite z-score of 0.223.

With `CN(C)C(=O)[C@@]1(CCC(=O)OC(C)(C)C)N=C(c2ccc(OCCCO)cc2)O[C@H]1c1ccccc1`, the z-score in [1] is -0.249 (inactive); in experiment [3] it was 15.9 (active); in experiment [4], 1 (inactive); in experiment [5], 1.34 (inactive); in experiment [6], -0.976 (inactive); in experiment [7], 0.837. Also, the z-score is -2.81 (inactive) in experiment [8]; -0.618 (inactive) in [9]; -0.698 in experiment [10]; -0.211 in experiment [11]; 0.687 in experiment [12]; -0.517 in experiment [13]. Besides, the z-score in [14] was 0.301; in [15], -1.48; in experiment [16] it was 0.26; in experiment [17], -0.58 (inactive); in experiment [18] it was -1; in [19], 0.279. Further, the z-score in experiment [20] is 0.107 (inactive). The composite z-score in experiment [2] came out at 0.986.

For `O=C1OCC=C[C@H]2OC34C=CCN(c5ccc(Cl)cc5)C(=O)[C@H]3N(CCCCCCO)C(=O)[C@@H]4[C@@H]12` (stereo not given in full), the z-score in experiment [1] was 0.49 (inactive); in experiment [3], 1.73 (inactive); in [4] it was 0.398 (inactive); in experiment [5], 0.497 (inactive); in experiment [6], 0.476 (inactive); in experiment [7], -0.243. Also, the z-score in experiment [8] is 1.42 (inactive); in [9] it was -0.583 (inactive); in experiment [10], 1.96; in [11], 0.32; in experiment [12], -0.122; in experiment [13], 0.955. For the same molecule, the z-score was 1.12 in experiment [14]; 0.057 in experiment [15]; 0.715 in experiment [16]; 0.26 (inactive) in [17]; 0.231 in experiment [18]; 1.5 in experiment [19]. For the same molecule, the z-score in [20] was 1.12 (inactive). For the same molecule, the composite z-score in experiment [2] was found to be 0.135.

As for `CN1CCC(CCCO)=CC1c1ccc(CN2CCCC2)cc1` (stereo not given), the z-score in [1] was 0.112 (inactive); in experiment [3] it was -0.274 (inactive); in experiment [4], -0.201 (inactive); in [5] it was -0.0797 (inactive); in experiment [6] it was -0.111 (inactive); in experiment [7], -0.494. The z-score in experiment [8] was -3.22 (inactive); in experiment [9], -0.765 (inactive); in experiment [10], -0.482; in [11] it was -0.701; in experiment [12], 0.143; in [13] it was -0.86. Moreover, the z-score is -0.52 in experiment [14]; 0.559 in [15]; 0.217 in experiment [16]; -0.0668 (inactive) in [17]; -0.714 in experiment [18]; 0.00742 in experiment [19]. In addition, the z-score in experiment [20] was 0.819 (inactive). This molecule also returned a composite z-score in [2] of 0.663.
